In PubChem BioAssay AID1159580 (chemical genetic matrix, 2015):
Among all 5,500 compounds or so, about 2,000 (36%) were called active. Another 18% or so got no clear call; they are omitted. Some of the results follow. Values without a mark were called inactive. Rule as the data show it: active = normalized growth mostly below about 0.91 (no sharp cut-off); inconclusive = no clear call, values can overlap the other calls; inactive = mostly above about 0.92.

Experiment: chemical genetic growth profiling, strain panel (AID 1159580);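 also: tested at 20 µM; growth read once vehicle control cultures reached saturation at 30 °C; 1 = growth at the plate median or of vehicle wells; lower values mean less growth of the strain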
Conditions: growth OD

## C#C[C@]1(O)CCC2C3CCC4=CC(=O)CC[C@@H]4C3CC[C@@]21CC (stereo not given in full)
S. cerevisiae deletion strains, locus YJR066W, strain TOR1, stronger effect = lower value
  normalized growth: 0.91
S. cerevisiae deletion strains, locus YKL009W, strain mrt4, stronger effect = lower value
  normalized growth: 0.96
S. cerevisiae deletion strains, locus YKL068W, stronger effect = lower value
  normalized growth: 0.999
S. cerevisiae deletion strains, locus YKL085W, strain MDH1 (second series), stronger effect = lower value
  normalized growth: 0.988
S. cerevisiae deletion strains, locus YKL085W, strain MDH1, stronger effect = lower value
  normalized growth: 0.988
S. cerevisiae deletion strains, locus YKL160W, strain elf1, stronger effect = lower value
  normalized growth: 0.988
S. cerevisiae deletion strains, locus YKL190W, strain CNB1, stronger effect = lower value
  normalized growth: 1.01
S. cerevisiae deletion strains, locus YKR001C, strain vps1, stronger effect = lower value
  normalized growth: 1
S. cerevisiae deletion strains, locus YKR026C, strain gcn3, stronger effect = lower value
  normalized growth: 1
S. cerevisiae deletion strains, locus YKR091W, strain srl3, stronger effect = lower value
  normalized growth: 0.993
S. cerevisiae deletion strains, locus YLL001W, strain dnm1, stronger effect = lower value
  normalized growth: 0.987
S. cerevisiae deletion strains, locus YLL026W, stronger effect = lower value
  normalized growth: 1
S. cerevisiae deletion strains, locus YLL041C, strain sdh2, stronger effect = lower value
  normalized growth: 0.99
S. cerevisiae deletion strains, locus YLR027C, strain aat2, stronger effect = lower value
  normalized growth: 0.989
S. cerevisiae deletion strains, locus YLR039C, strain RIC1, stronger effect = lower value
  normalized growth: 0.949
S. cerevisiae deletion strains, locus YLR058C, strain SHM2, stronger effect = lower value
  normalized growth: 0.998
S. cerevisiae deletion strains, locus YLR102C, strain apc9, stronger effect = lower value
  normalized growth: 0.992
S. cerevisiae deletion strains, locus YLR113W, strain HOG1, stronger effect = lower value
  normalized growth: 0.946
S. cerevisiae deletion strains, locus YLR221C, strain rsa3, stronger effect = lower value
  normalized growth: 0.997
S. cerevisiae deletion strains, locus YLR258W, strain gsy2, stronger effect = lower value
  normalized growth: 1
S. cerevisiae deletion strains, locus YLR262C, strain YPT6 (second series), stronger effect = lower value
  normalized growth: 0.829 (active)
S. cerevisiae deletion strains, locus YLR262C, strain YPT6, stronger effect = lower value
  normalized growth: 0.903
S. cerevisiae deletion strains, locus YLR268W, strain sec22, stronger effect = lower value
  normalized growth: 0.958
S. cerevisiae deletion strains, locus YLR320W, strain mms22, stronger effect = lower value
  normalized growth: 0.96
S. cerevisiae deletion strains, locus YLR330W, strain CHS5, stronger effect = lower value
  normalized growth: 0.991
S. cerevisiae deletion strains, locus YLR342W, strain FKS1 (second series), stronger effect = lower value
  normalized growth: 0.983
S. cerevisiae deletion strains, locus YLR342W, strain FKS1, stronger effect = lower value
  normalized growth: 0.985
S. cerevisiae deletion strains, locus YLR357W, strain rsc2, stronger effect = lower value
  normalized growth: 1.06
S. cerevisiae deletion strains, locus YLR370C, strain arc18, stronger effect = lower value
  normalized growth: 0.984
S. cerevisiae deletion strains, locus YLR371W, strain rom2, stronger effect = lower value
  normalized growth: 0.992
S. cerevisiae deletion strains, locus YLR384C, strain iki3, stronger effect = lower value
  normalized growth: 0.992
S. cerevisiae deletion strains, locus YLR418C, strain cdc73, stronger effect = lower value
  normalized growth: 1.03
S. cerevisiae deletion strains, locus YML016C, strain PPZ1, stronger effect = lower value
  normalized growth: 0.989
S. cerevisiae deletion strains, locus YML032C, strain rad52, stronger effect = lower value
  normalized growth: 0.977
S. cerevisiae deletion strains, locus YML120C, strain ndi1, stronger effect = lower value
  normalized growth: 1.01
S. cerevisiae deletion strains, locus YML124C, strain tub3, stronger effect = lower value
  normalized growth: 0.988
S. cerevisiae deletion strains, locus YMR058W, strain fet3, stronger effect = lower value
  normalized growth: 0.987
S. cerevisiae deletion strains, locus YMR078C, strain ctf18, stronger effect = lower value
  normalized growth: 0.989
S. cerevisiae deletion strains, locus YMR125W, strain sto1, stronger effect = lower value
  normalized growth: 1
S. cerevisiae deletion strains, locus YMR129W, stronger effect = lower value
  normalized growth: 0.983
S. cerevisiae deletion strains, locus YMR205C, strain PFK2, stronger effect = lower value
  normalized growth: 0.989
S. cerevisiae deletion strains, locus YMR223W, strain ubp8, stronger effect = lower value
  normalized growth: 0.987
S. cerevisiae deletion strains, locus YMR231W, strain pep5, stronger effect = lower value
  normalized growth: 0.999
S. cerevisiae deletion strains, locus YMR307W, strain GAS1, stronger effect = lower value
  normalized growth: 1.12
S. cerevisiae deletion strains, locus YNL067W, strain RPL9B, stronger effect = lower value
  normalized growth: 1.01
S. cerevisiae deletion strains, locus YNL071W, strain lat1, stronger effect = lower value
  normalized growth: 0.992
S. cerevisiae deletion strains, locus YNL128W, strain TEP1, stronger effect = lower value
  normalized growth: 0.988
S. cerevisiae deletion strains, locus YNL153C, strain GIM3, stronger effect = lower value
  normalized growth: 1.01
S. cerevisiae deletion strains, locus YNL183C, strain NPR1, stronger effect = lower value
  normalized growth: 0.922
S. cerevisiae deletion strains, locus YNL209W, strain ssb2, stronger effect = lower value
  normalized growth: 0.993
S. cerevisiae deletion strains, locus YNL233W, strain BNI4, stronger effect = lower value
  normalized growth: 0.992
S. cerevisiae deletion strains, locus YNL248C, strain rpa49, stronger effect = lower value
  normalized growth: 1
S. cerevisiae deletion strains, locus YNL250W, strain rad50, stronger effect = lower value
  normalized growth: 0.988
S. cerevisiae deletion strains, locus YNL271C, strain bni1, stronger effect = lower value
  normalized growth: 0.982
S. cerevisiae deletion strains, locus YNL298W, strain CLA4, stronger effect = lower value
  normalized growth: 0.961
S. cerevisiae deletion strains, locus YNL307C, strain MCK1, stronger effect = lower value
  normalized growth: 0.98
S. cerevisiae deletion strains, locus YNL322C, strain KRE1 (second series), stronger effect = lower value
  normalized growth: 1
S. cerevisiae deletion strains, locus YNR049C, strain mso1, stronger effect = lower value
  normalized growth: 1
S. cerevisiae deletion strains, locus YNR052C, strain pop2, stronger effect = lower value
  normalized growth: 0.964
S. cerevisiae deletion strains, locus YOL006C, strain TOP1, stronger effect = lower value
  normalized growth: 1.03
S. cerevisiae deletion strains, locus YOL012C, strain htz1
  normalized growth: 1.51
S. cerevisiae deletion strains, locus YOL147C, strain pex11, stronger effect = lower value
  normalized growth: 0.994
S. cerevisiae deletion strains, locus YOR001W, strain rrp6, stronger effect = lower value
  normalized growth: 0.967
S. cerevisiae deletion strains, locus YOR061W, strain CKA2, stronger effect = lower value
  normalized growth: 0.983
S. cerevisiae deletion strains, locus YOR069W, strain VPS5, stronger effect = lower value
  normalized growth: 0.991
S. cerevisiae deletion strains, locus YOR070C, strain gyp1, stronger effect = lower value
  normalized growth: 0.995
S. cerevisiae deletion strains, locus YOR080W, strain dia2, stronger effect = lower value
  normalized growth: 0.996
S. cerevisiae deletion strains, locus YOR083W, strain WHI5, stronger effect = lower value
  normalized growth: 0.997
S. cerevisiae deletion strains, locus YOR106W, strain vam3, stronger effect = lower value
  normalized growth: 0.997
S. cerevisiae deletion strains, locus YOR136W, strain idh2, stronger effect = lower value
  normalized growth: 0.991
S. cerevisiae deletion strains, locus YOR144C, strain elg1, stronger effect = lower value
  normalized growth: 0.994
S. cerevisiae deletion strains, locus YOR184W, strain ser1, stronger effect = lower value
  normalized growth: 0.912
S. cerevisiae deletion strains, locus YOR231W, strain MKK1, stronger effect = lower value
  normalized growth: 0.983
S. cerevisiae deletion strains, locus YOR265W, strain rbl2, stronger effect = lower value
  normalized growth: 1
S. cerevisiae deletion strains, locus YOR270C, strain vph1, stronger effect = lower value
  normalized growth: 0.957
S. cerevisiae deletion strains, locus YOR290C, strain snf2, stronger effect = lower value
  normalized growth: 0.98
S. cerevisiae deletion strains, locus YOR316C, strain cot1, stronger effect = lower value
  normalized growth: 0.989
S. cerevisiae deletion strains, locus YPL051W, strain arl3, stronger effect = lower value
  normalized growth: 0.979
S. cerevisiae deletion strains, locus YPL055C, strain LGE1, stronger effect = lower value
  normalized growth: 1.04
S. cerevisiae deletion strains, locus YPL078C, strain atp4, stronger effect = lower value
  normalized growth: 0.996
S. cerevisiae deletion strains, locus YPL106C, strain sse1, stronger effect = lower value
  normalized growth: 1.06
S. cerevisiae deletion strains, locus YPL240C, strain hsp82, stronger effect = lower value
  normalized growth: 1
S. cerevisiae deletion strains, locus YPL241C, strain CIN2, stronger effect = lower value
  normalized growth: 1
S. cerevisiae deletion strains, locus YPL256C, strain CLN2, stronger effect = lower value
  normalized growth: 0.963
S. cerevisiae deletion strains, locus YPR119W, strain clb2, stronger effect = lower value
  normalized growth: 1
S. cerevisiae deletion strains, locus YPR141C, strain kar3, stronger effect = lower value
  normalized growth: 0.983
S. cerevisiae deletion strains, locus YPR163C, strain tif3, stronger effect = lower value
  normalized growth: 0.99
S. cerevisiae deletion strains, locus YPR167C, strain met16, stronger effect = lower value
  normalized growth: 0.988
S. cerevisiae deletion strains, strain wtn01, stronger effect = lower value
  normalized growth: 0.973
S. cerevisiae strains, strain wild type, stronger effect = lower value
  normalized growth: 1.02
